# In PubChem BioAssay:
# Active and inactive are the calls of the source.
# Tests used:
# Albumin (Bos taurus) = Albumin (Bos taurus) (UniProt P02769); test: bovine serum albumin binders on microarray, profiling panel, artefact control for SMM control protein annotation, biochemical, small-molecule microarray, Alexa647 label, 635/667 nm fluorescence (AID 1118); conditions: BSA-A647 binding, fluorescence 635 nm, higher = more signal;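 further: score merges 667 nm emission intensity and signal-to-noise per printed compound spot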
# [1] = small-molecule microarray binders of probe aXIP, primary screen, biochemical, NeuroSMM set, 635/667 nm fluorescence (AID 1119); conditions: higher = more signal, called active from +8 up or from −8 down;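 further: probe is the protein aXip251-270 applied at 1 µg/mL to compound-printed slides; binding of probe to printed compounds measured as 667 nm fluorescence plus signal to noise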
# [2] = small-molecule binders of probe aNOTCH3, primary screen, biochemical, small-molecule microarray, 635/667 nm fluorescence (AID 1120); conditions: higher = more signal;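 further: probe is a biotin-tagged antibody raised against NOTCH3 rather than NOTCH3 protein; score merges spot fluorescence near 667 nm with spot signal to noise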
# [3] = small-molecule binders of probe aNOTCH2, primary screen, biochemical, small-molecule microarray, 635/667 nm fluorescence (AID 1121); conditions: higher = more signal;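 further: score merges feature fluorescence read at 667 nm with its signal to noise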
# [4] = target: Carbonic anhydrase 2 (Homo sapiens) (UniProt P00918); test: CAII small-molecule binders, profiling panel, biochemical, small-molecule microarray, Alexa647-labelled CAII (AID 1122); conditions: CAII-A647 binding fluorescence, higher = more signal
# [5] = COS7 lysate on small-molecule microarray, probe aHis, 635 nm (AID 1123); conditions: COS7 cell lysate, fluorescence, higher = more signal;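 further: z-score combines 667nm fluorescence intensity with signal-to-noise per printed compound spot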
# [6] = compound binding in COS7 lysate, probe aLAP1, primary screen, cell lysate, small-molecule microarray (AID 1124); conditions: probe aLAP1, fluorescence, higher = more signal;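 further: lysate comes from COS7 cells expressing LAP1 and is applied at 0.3 µg/mL; score merges spot fluorescence near 667 nm with signal-to-noise over triplicate slides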
# Sam68 (KHDRBS1) = test: Sam68 small-molecule binders, primary screen, biochemical, small-molecule microarray, 635 nm fluorescence (AID 1125); conditions: small-molecule microarray binding, higher = more signal;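 further: score merges 667 nm channel intensity with signal to noise over triplicate slides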
# [7] = tested on: Chordin-like protein 2 (CHRDL2); test: CHRDL2 small-molecule binders, primary screen, biochemical, small-molecule microarray, 635 nm fluorescence (AID 1126); conditions: small-molecule microarray binding, fluorescence 635 nm; higher = more signal;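 further: printed compound slides probed with Chrdl2 protein at 4 µg/mL for 1 h at 4 C; score merges 667 nm emission intensity with signal to noise over three replicate slides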
# [8] = target: Concanavalin-A (Canavalia ensiformis) (UniProt P02866); test: ConA small-molecule binders, primary screen, artefact control for SMM control protein annotation, biochemical, small-molecule microarray, Alexa647 label, 635 nm (AID 1127); conditions: ConA-A647 binding fluorescence, higher = more signal;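 further: z combines 667 nm emission intensity with signal-to-noise across three replicate slides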
# [9] = anti-His antibody binders, primary screen, artefact control for SMM control protein annotation, biochemical, small-molecule microarray, 635 nm fluorescence (AID 1128); conditions: anti-His Alexa647 antibody binding, higher = more signal;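 further: score merges feature fluorescence with signal-to-noise for each printed compound spot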
# [10] = tested on: Human papillomavirus type 1a E7 protein (residues 1-88); test: HPV1a E7 small-molecule binders, primary screen, biochemical, small-molecule microarray, residues 1-88, 635 nm (AID 1129); conditions: small-molecule microarray binding, fluorescence 635 nm; higher = more signal
# [11] = target: Focal adhesion kinase 1 (Homo sapiens) (UniProt Q05397); test: small-molecule microarray binders of FAK, primary screen, biochemical, 635/667 nm fluorescence, BSA, DTT (AID 1130); conditions: PTK2 binding, 635 nm fluorescence, higher = more signal;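 further: composite of spot emission at 667 nm and signal to noise over triplicate slides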
# [12] = tested on: Fibrinogen (Alexa647-labelled); test: fibrinogen binders on compound microarrays, profiling panel, artefact control for SMM control-protein annotation, biochemical, small-molecule microarray, 635/667 nm fluorescence (AID 1131); conditions: fibrinogen-A647 binding fluorescence, higher = more signal;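 further: z-score merges 667 nm fluorescence with per-spot signal-to-noise over triplicate slides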
# [13] = target: Follistatin (Homo sapiens) (UniProt P19883); test: follistatin binders on small-molecule microarrays, primary screen, biochemical, small-molecule microarray, 635/667 nm fluorescence (AID 1132); conditions: FST binding, 635 nm fluorescence, higher = more signal
# [14] = target: Fibroblast growth factor 2 (Homo sapiens) (UniProt P09038); test: FGF2 binders on small-molecule microarrays, primary screen, biochemical, small-molecule microarray, 635/667 nm fluorescence (AID 1133); conditions: small-molecule microarray binding, FGF2, fluorescence 635/667; higher = more signal
# [15] = mitochondrial membrane potential change in A549 cells, profiling panel, cell-based, JC-1 fluorescence, basal, 24 h, 100 nL (AID 1138); conditions: higher = more signal;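 further: A549 lung adenocarcinoma cells under basal conditions with no added stimulus; test concentration not given here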
# Lefty1 = Lefty1 binders on small-molecule microarrays, primary screen, biochemical, small-molecule microarray, 635/667 nm fluorescence (AID 1139); conditions: small-molecule microarray binding, fluorescence 635/667; higher = more signal
# [16] = tested on: wheat germ agglutinin (Triticum aestivum), Alexa647-labelled; test: wheat germ agglutinin binders on compound microarrays, profiling panel, artefact control for SMM control-protein annotation, biochemical, small-molecule microarray, 635/667 nm fluorescence (AID 1140); conditions: WGA-A647 binding, 635 nm fluorescence, higher = more signal;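 further: score merges 667 nm feature emission with signal to noise over triplicate slides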
# [17] = target: Luciferin 4-monooxygenase (Photinus pyralis) (UniProt P08659); test: firefly luciferase enzyme inhibitors, primary screen, biochemical, luminescence, purified enzyme, 2006 set (AID 1141); conditions: SteadyGlo luminescence, 30 min, higher = more signal, called active from +8 up or from −8 down;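 further: cell-free assay with purified firefly luciferase at 100 ng per well in PBS; test concentration not given here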
# Sequence of Luciferin 4-monooxygenase (Photinus pyralis) (P08659 whole entry, looked up): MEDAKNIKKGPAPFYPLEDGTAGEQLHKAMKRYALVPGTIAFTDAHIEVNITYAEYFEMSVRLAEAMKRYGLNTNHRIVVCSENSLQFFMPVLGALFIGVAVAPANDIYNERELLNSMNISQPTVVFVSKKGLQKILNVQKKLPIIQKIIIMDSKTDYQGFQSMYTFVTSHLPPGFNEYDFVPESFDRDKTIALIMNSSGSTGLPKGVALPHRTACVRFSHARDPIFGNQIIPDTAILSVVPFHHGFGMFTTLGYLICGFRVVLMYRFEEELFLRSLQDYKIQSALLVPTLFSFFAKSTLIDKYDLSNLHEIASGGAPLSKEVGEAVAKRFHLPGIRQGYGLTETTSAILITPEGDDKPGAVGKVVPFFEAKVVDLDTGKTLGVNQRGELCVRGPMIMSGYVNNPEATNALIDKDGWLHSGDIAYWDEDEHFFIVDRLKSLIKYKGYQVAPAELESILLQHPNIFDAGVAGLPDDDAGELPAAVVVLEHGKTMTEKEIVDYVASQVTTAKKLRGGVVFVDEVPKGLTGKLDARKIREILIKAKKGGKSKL
# Sequence of Follistatin (Homo sapiens) (P19883 whole entry, looked up): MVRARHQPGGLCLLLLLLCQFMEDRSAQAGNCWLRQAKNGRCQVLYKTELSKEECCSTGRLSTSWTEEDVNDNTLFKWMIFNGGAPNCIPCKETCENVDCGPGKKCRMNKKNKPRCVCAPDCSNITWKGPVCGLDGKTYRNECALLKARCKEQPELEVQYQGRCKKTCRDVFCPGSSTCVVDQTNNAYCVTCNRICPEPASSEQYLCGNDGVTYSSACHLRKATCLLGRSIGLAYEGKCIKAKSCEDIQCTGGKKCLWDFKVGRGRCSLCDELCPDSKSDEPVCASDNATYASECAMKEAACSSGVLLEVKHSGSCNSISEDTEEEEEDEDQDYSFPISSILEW
# Sequence of Fibroblast growth factor 2 (Homo sapiens) (P09038 whole entry, looked up): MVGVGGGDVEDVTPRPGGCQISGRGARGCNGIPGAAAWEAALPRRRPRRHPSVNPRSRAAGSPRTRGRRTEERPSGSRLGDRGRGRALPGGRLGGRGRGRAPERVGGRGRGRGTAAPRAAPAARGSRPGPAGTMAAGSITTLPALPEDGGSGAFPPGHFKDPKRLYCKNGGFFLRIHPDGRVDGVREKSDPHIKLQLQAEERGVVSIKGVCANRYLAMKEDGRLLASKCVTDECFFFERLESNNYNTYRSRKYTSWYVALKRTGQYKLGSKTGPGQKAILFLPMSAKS
# Sequence of Focal adhesion kinase 1 (Homo sapiens) (Q05397 whole entry, looked up): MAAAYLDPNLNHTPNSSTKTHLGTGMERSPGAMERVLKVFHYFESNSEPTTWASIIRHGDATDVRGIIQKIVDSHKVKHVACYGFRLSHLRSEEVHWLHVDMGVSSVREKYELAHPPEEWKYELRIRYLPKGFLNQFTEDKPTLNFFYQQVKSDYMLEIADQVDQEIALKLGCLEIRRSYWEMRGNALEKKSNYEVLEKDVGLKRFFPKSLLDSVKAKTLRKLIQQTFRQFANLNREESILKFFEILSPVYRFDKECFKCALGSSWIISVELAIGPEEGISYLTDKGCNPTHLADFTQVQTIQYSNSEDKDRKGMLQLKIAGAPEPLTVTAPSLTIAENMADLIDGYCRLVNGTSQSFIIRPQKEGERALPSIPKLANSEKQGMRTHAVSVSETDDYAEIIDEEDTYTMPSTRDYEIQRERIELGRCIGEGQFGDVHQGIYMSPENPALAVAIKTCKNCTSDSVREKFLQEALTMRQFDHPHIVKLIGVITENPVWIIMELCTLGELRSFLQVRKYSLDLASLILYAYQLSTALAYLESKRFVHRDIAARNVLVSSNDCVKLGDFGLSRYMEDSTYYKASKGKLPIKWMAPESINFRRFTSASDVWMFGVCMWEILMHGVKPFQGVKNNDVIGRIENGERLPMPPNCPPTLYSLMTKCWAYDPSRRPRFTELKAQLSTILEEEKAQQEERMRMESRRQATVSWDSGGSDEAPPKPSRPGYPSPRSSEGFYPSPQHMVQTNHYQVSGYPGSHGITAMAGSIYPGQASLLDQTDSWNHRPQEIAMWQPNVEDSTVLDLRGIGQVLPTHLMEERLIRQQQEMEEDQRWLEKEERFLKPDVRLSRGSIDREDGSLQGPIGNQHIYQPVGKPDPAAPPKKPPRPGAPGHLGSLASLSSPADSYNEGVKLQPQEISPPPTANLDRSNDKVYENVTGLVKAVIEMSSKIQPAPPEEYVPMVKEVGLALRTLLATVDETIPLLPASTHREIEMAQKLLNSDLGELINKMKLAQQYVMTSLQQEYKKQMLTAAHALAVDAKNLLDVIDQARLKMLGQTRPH
# Sequence of Albumin (Bos taurus) (P02769 whole entry, looked up): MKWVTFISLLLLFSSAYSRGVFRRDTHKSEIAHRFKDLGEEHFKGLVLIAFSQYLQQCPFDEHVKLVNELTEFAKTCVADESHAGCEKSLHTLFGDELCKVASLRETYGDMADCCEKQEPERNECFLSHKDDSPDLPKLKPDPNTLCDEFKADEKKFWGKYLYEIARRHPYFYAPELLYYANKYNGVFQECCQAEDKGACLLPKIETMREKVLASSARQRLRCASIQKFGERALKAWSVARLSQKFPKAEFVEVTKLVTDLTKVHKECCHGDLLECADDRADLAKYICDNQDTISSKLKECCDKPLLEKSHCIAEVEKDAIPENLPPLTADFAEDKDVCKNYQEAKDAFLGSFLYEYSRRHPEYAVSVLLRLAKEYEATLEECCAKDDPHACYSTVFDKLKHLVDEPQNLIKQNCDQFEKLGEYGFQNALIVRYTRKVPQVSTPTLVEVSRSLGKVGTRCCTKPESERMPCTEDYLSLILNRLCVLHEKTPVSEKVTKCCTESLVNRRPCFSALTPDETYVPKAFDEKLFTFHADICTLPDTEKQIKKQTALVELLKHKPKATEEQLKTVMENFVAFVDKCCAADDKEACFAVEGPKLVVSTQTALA
# Sequence of Concanavalin-A (Canavalia ensiformis) (P02866 whole entry, looked up): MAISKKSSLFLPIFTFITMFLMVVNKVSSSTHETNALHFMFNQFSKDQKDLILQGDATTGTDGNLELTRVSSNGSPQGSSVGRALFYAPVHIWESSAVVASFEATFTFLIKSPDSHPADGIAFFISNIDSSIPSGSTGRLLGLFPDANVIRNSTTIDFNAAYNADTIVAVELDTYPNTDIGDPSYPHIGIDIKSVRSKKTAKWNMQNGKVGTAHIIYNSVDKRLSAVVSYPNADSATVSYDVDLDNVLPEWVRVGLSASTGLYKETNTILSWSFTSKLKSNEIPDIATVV
SMILES,composite z-score (Albumin (Bos taurus)),composite Z-score [1],composite z-score [2],composite z-score [3],composite z-score [4],composite z-score [5],composite z-score [6],composite z-score (Sam68 (KHDRBS1)),composite z-score [7],composite z-score [8],composite z-score [9],composite z-score [10],composite z-score [11],composite z-score [12],composite z-score [13],composite z-score [14],z-score [15],composite z-score (Lefty1),composite z-score [16],z-score [17]
O=C1O[C@@H](c2ccccc2)[C@@H](c2ccccc2)N2[C@@H](c3ccccc3OCCO)[C@]3(C(=O)Nc4ccccc43)[C@@H](C(=O)O)[C@H]12,0.858,-0.0247 (inactive),-0.254,-0.0657,0.441,1.78,0.369,1.12,-0.165,1.13,0.969,0.718,0.66,0.882,-0.0086,-0.166,-0.184,-0.474,0.56,-1.55 (inactive)
CN1C(=O)C2C=CC(C(O)c3c(F)cccc3Cl)N(NC(=O)OC(C)(C)C)C2C1=O (stereo not given),0.972,2.18 (inactive),-0.0362,0.109,0.572,2.75,0.67,1.22,-0.729,0.918,1.11,1.09,0.427,1.01,0.453,-0.174,0.584,-0.242,0.634,0.682 (inactive)
